Results taken from PubChem BioAssay AID2253 (Southern Research Specialized Biocontainment Screening …, 2010).
About 1,300 (59%) of roughly 2,200 compounds were called active. The rule behind the calls is not given here. The set was probably picked from earlier hits. Only a sample is shown. Measured potencies and affinities stand elsewhere.

Assay: human monocytic cell viability reduction – S. typhimurium screen hits, cytotoxicity control for Salmonella PhoP regulon inhibitors, dose response (AID 2253)
Settings: THP-1 viability, CellTiter-Glo luminescence, 72 h; series mostly up to 50 µM
With `Cc1ccc(NC2CC(=O)N(Cc3ccccc3)C2=O)cc1` (configuration not stated) the outcome was “inactive”. In the case of `CCN1C(=O)/C(=C/N2CC(C)CC(C)C2)SC1=S` (configuration not stated), the outcome is reported as “inactive”. For `CCc1ccc(NC(=O)c2noc3c2CCc2ccccc2-3)cc1`, the outcome was “inactive”. With `Cc1ccc(N2C(=O)CC(n3ccnc3)C2=O)cc1C` (configuration not stated) the outcome was “inactive”. For `COc1ccc2cc(C)c3nnc(SCC(=O)Nc4nc(-c5ccccc5)cs4)n3c2c1`, the outcome was “inactive”. For `CN(C)CC(=O)Nc1nc(-c2ccccc2)cs1`, the outcome was “inactive”. For `CS(=O)(=O)c1ccc([C@@H](O)[C@@H](CO)NC(=O)C(Cl)Cl)cc1`, the outcome was “inactive”. With `CCOCc1nnc(NC(=O)COC)s1` the outcome was “inactive”. For `CC(NC(=O)CSc1nc2c(cc1C#N)CN(C)CC2)c1ccccc1` (configuration not stated), the outcome was “inactive”. For `COc1cccc(C=NCCNC(=O)c2nonc2N)c1O`, the outcome was “inactive”. For `O=C1CCc2cc(S(=O)(=O)N3CCN(c4cccc(Cl)c4)CC3)ccc2N1`, the outcome was “inactive”. With `CCN(CC)c1ccc(/C=C(\C#N)C(=O)NCc2ccco2)cc1` the outcome was “inactive”. For `CCOC(=O)C1CCCN(S(=O)(=O)c2ccc(Br)c(OC)c2)C1` (configuration not stated), the outcome was “inactive”. For `CCn1cc(C(=O)O)c(=O)c2cc(F)c(N3CCN(C(=S)Nc4ccc(OC)cc4)CC3)cc21`, the outcome was “inactive”. For `C/C(Nc1ccc(F)cc1)=C(/C#N)C(N)=O`, the outcome was “inactive”. For `Cc1cc(-c2c(C)n([O-])c(C)c(C)[n+]2=O)ccc1F`, the outcome was “inactive”. For `CCC(Sc1ncccc1C(=O)OC(C)C)C(=O)N1CCOCC1` (configuration not stated), the outcome was “inactive”. For `Cc1cc(NC(=O)c2cnn3cccnc23)no1`, the outcome was “inactive”. In the case of `CCn1cc(C(=O)NCCCO)c(=O)c2cc(F)c(N3CCN(C)CC3)cc21`, the outcome is reported as “inactive”. For `O=c1[nH]c(CSc2nnc(NCCCN3CCOCC3)s2)nc2cc(Cl)ccc12`, the outcome was “inactive”. In the case of `C=CC#CC[N+]1(CC#Cc2ccccc2)CCOCC1`, the outcome is reported as “inactive”. For `CN1CCCC(OC(=O)c2ccc(Cl)cc2)C1` (configuration not stated), the outcome was “inactive”. For `O=C(O)/C=C/C(=O)Nc1cccc(C(F)(F)F)c1`, the outcome was “inactive”. In the case of `FC(F)(F)c1cccc(NC(=S)NCCN2CCOCC2)c1`, the outcome is reported as “inactive”. With `c1ccc(-c2nnc(SCCC3OCCCO3)o2)cc1` the outcome was “inactive”. With `Cc1cc(-c2csc(NC(=O)c3ccc(C#N)cc3)n2)c(C)n1Cc1ccco1` the outcome was “inactive”. For `Cc1ccc(CNC(=O)C2CCCN(S(=O)(=O)c3c(C)noc3C)C2)cc1` (configuration not stated), the outcome was “inactive”. For `Cc1cccc(-n2c(N)cc(=O)[nH]c2=S)c1C`, the outcome was “inactive”. In the case of `Cc1cc(C)c(NC(=O)c2cn3c4c(c(N5CCN(C)CC5)c(F)cc4c2=O)OCC3C)c(C)c1` (configuration not stated), the outcome is reported as “inactive”. With `Cc1ccc(N2C(=O)CC(Nc3ccccc3)C2=O)cc1` (configuration not stated) the outcome was “inactive”. With `CC1(C)CC(=O)C(C(=O)/C=C/NCCc2ccccc2)C(=O)C1` the outcome was “inactive”. In the case of `COc1cc(C2C(C(=O)c3ccc(C)o3)=C(O)C(=O)N2CCc2ccccc2)ccc1O` (configuration not stated), the outcome is reported as “inactive”. For `c1ccc(COc2cccc(CN3CCN(c4ccccn4)CC3)c2)cc1`, the outcome was “inactive”. With `O=c1[nH]c(CN2CCCCC2)nc2ccccc12` the outcome was “inactive”. With `CCCC(=O)c1c[nH]c(C(=O)NCCCN2CCOCC2)c1` the outcome was “inactive”. In the case of `CCOc1ccc(S(=O)(=O)NNC(=S)Nc2ccc(Br)cc2)cc1`, the outcome is reported as “inactive”. For `O=C(CSc1nc2ccccc2o1)Nc1ccc(N2CCOCC2)c(Cl)c1`, the outcome was “inactive”. In the case of `O=C(CSc1nc2ccccc2o1)Nc1ccc(N2CCOCC2)cc1`, the outcome is reported as “inactive”. In the case of `CCCCC(=O)NCCNC(=O)c1cc(OCC(F)(F)F)ccc1OCC(F)(F)F`, the outcome is reported as “inactive”. For `COc1ccc(-c2ccc(-c3noc(-c4cccs4)n3)c(OC)n2)cc1`, the outcome was “inactive”. In the case of `Cc1noc(C)c1CSc1nc2ccccc2nc1NS(=O)(=O)c1ccc(Cl)cc1`, the outcome is reported as “inactive”. In the case of `Fc1cccc(NCc2cn3ccccc3n2)c1`, the outcome is reported as “inactive”. In the case of `COc1ccc(CN2C(=O)Cc3c2nc(N)c2c(N)nc(N4CCCCC4)c(C#N)c32)cc1`, the outcome is reported as “inactive”. For `CCn1cc(C(=O)O)c(=O)c2cc(F)c(N3CCN(C(=S)NC(=O)c4ccccc4F)CC3)cc21`, the outcome was “inactive”. In the case of `CCCCNC(=O)c1cn(CC)c2cc(N3CCN(C)CC3)c(F)cc2c1=O`, the outcome is reported as “inactive”. In the case of `CCCNC(=O)c1cn(CC)c2cc(N3CCN(C)CC3)c(F)cc2c1=O`, the outcome is reported as “inactive”. In the case of `CCn1cc(C(=O)O)c(=O)c2cc(F)c(N3CCN(C(=S)NC(=O)c4ccccc4)CC3)cc21`, the outcome is reported as “inactive”. For `N#C/C=C(/N)c1ccc(Br)cc1`, the outcome was “inactive”. For `Oc1ccccc1-c1nc(/C=C/c2ccccc2)nn1-c1ccccc1`, the outcome was “inactive”. With `CCn1cc(C(=O)O)c(=O)c2cnc(N3CCNCC3)nc21` the outcome was “inactive”. For `N#Cc1c(N)n[nH]c1-c1cc2c([nH]1)CCCC2`, the outcome was “inactive”. With `O=C(CSc1ccc(Cl)cc1)Nc1ccccc1N1CCN(C(=O)c2ccc(Cl)cc2)CC1` the outcome was “inactive”. With `O=C(CCN1C(=O)C2C3C=CC(C3)C2C1=O)N1CCN(c2cccc(Cl)c2)CC1` (configuration not stated) the outcome was “inactive”. In the case of `CN(C(=O)c1cccc(C#N)c1)c1nnc(-c2cnccn2)s1`, the outcome is reported as “inactive”. With `NC(=O)N1OCC2COc3ccc4ccccc4c3C21` (configuration not stated) the outcome was “inactive”. In the case of `COc1c(N2CCN[C@H](C)C2)c(F)cc2c(=O)c(C(=O)O)cn(C3CC3)c12`, the outcome is reported as “inactive”. In the case of `COC(=O)c1sccc1NC(=O)c1csc2c1CCCC2`, the outcome is reported as “inactive”. With `CC(=O)Oc1c2occc2cc2ccc(=O)oc12` the outcome was “inactive”. With `COc1cc(C2Nc3cccc4cccc(c34)N2)cc(OC)c1OC(C)=O` the outcome was “inactive”. For `CCOc1ccc2nc(COC(=O)c3ccco3)c(C(C)=O)[n+]([O-])c2c1`, the outcome was “inactive”. In the case of `CC1=CC(C)(C)n2c(O)c(C3=NC(=S)NC3=O)c3cc(OC(=O)c4cccc5ccccc45)cc1c32`, the outcome is reported as “inactive”. In the case of `Cc1nc(-c2ccccn2)sc1C(=O)Nc1ccc(F)cc1F`, the outcome is reported as “inactive”. With `COC(=O)c1cn(C(=O)c2cccs2)c2ccccc12` the outcome was “inactive”. For `Cc1cc2cc(CNS(=O)(=O)c3ccc4ccccc4c3)ccc2n1C`, the outcome was “inactive”. In the case of `Cc1c(NS(=O)(=O)c2ccccc2)c(=O)n(-c2ccccc2)n1C`, the outcome is reported as “inactive”. For `C=CCSc1ncnc2sc(C)c(C)c12`, the outcome was “inactive”. With `c1ccn2c(CNc3ncnc4sccc34)nnc2c1` the outcome was “inactive”. With `N/C(=N\OC(=O)c1cccs1)C1(c2ccc(Cl)cc2Cl)CC1` the outcome was “inactive”. In the case of `COc1ccc(C(C)=O)c2c(O)cccc12`, the outcome is reported as “inactive”. With `Cc1ccc(S(=O)(=O)NNC(=O)c2ccc(O)cc2)cc1` the outcome was “inactive”. For `Cc1ccc(C2NNC(=O)C2NC(=O)c2ccccc2)cc1` (configuration not stated), the outcome was “inactive”. In the case of `Nc1nnc(-c2cccc(Cl)c2Cl)c(N)n1`, the outcome is reported as “inactive”.
